VP16 counter – VP16 counterscreen qHTS for inhibitors of ROR gamma transcriptional activity. Drosophila S2 Gal4-VP16 UAS-luciferase, luminescence, 20 h. Potency, µM (series often up to 53.6 µM), actives largely listed as inhibitors. 310,000 tested, 3.5% active. AID 2546, 2010;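 further: Gal4-VP16 expression switched on by copper sulfate through the metallothionein promoter; nearly all actives have a fitted effect of over 50% in size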
ALDH1A1 inh – qHTS Assay for Inhibitors of Aldehyde Dehydrogenase 1 (ALDH1A1) | Purified ALDH1A1, NADH fluorescence, propionaldehyde substrate | Potency, µM (titrated, usually from 75.3 µM), most hits filed as inhibitors | 220,000 tested, 7.3% active; active means well fitted inhibition curve with a large enough effect, not every such curve was filed as active; inconclusive means small, poorly fitted or top-dose-only effect, or another doubt; inactive means no such curve, though single readings can be large or run the other way
Sfp inh – qHTS Assay for Inhibitors of Bacillus subtilis Sfp phosphopantetheinyl transferase (PPTase); Biochemical Sfp PPTase activity, qHTS; Potency, µM, hits mostly inhibitors; 310,000 tested, 3.5% active; 4'-phosphopantetheinyl transferase ffp (Bacillus subtilis), Q9F4F7;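 further: the enzyme is Sfp with the accession as filed and its product quenches rhodamine fluorescence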
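Fluorescence-quenching assay: 15 nM Sfp-PPTase preincubated 15 min at room temperature with compound, then 5 uM rhodamine-CoA and 12.5 uM BHQ-2-labelled YbbR peptide added. Fluorescence (ex 525/em 598 nm) read at start and after 30 min; difference gives rate.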
RORg inh – qHTS for inhibitors of ROR gamma transcriptional activity | Potency, µM (highest dose often 53.6 µM), usual class: inhibitors | 310,000 tested, 5.4% active | Nuclear receptor ROR-gamma (Mus musculus), P51450 | Drosophila S2 Gal4-RORgamma UAS-luciferase reporter, 20 h; further: nearly all actives have a fitted effect of over 60% in size
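ROR gamma transcriptional activity was tracked as Gal4-UAS luciferase output in stably transfected Drosophila Schneider cells, with compound added 1 hr before 700 uM copper sulfate induction and a 20 hr ambient-temperature incubation.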
PLK1 PBD block – qHTS for Inhibitors of PLK1-PDB (polo-like kinase 1 - polo-box domain): Primary Screen; Plk1 PBD binding of FITC phosphopeptide, fluorescence polarization; Potency, µM, actives largely listed as inhibitors; 360,000 tested, 2.8% active; further: series mostly up to about 57 µM; nearly all actives have a fitted effect of over 65% in size
Target sequence (P53350 whole entry, looked up, the tested form may be a part): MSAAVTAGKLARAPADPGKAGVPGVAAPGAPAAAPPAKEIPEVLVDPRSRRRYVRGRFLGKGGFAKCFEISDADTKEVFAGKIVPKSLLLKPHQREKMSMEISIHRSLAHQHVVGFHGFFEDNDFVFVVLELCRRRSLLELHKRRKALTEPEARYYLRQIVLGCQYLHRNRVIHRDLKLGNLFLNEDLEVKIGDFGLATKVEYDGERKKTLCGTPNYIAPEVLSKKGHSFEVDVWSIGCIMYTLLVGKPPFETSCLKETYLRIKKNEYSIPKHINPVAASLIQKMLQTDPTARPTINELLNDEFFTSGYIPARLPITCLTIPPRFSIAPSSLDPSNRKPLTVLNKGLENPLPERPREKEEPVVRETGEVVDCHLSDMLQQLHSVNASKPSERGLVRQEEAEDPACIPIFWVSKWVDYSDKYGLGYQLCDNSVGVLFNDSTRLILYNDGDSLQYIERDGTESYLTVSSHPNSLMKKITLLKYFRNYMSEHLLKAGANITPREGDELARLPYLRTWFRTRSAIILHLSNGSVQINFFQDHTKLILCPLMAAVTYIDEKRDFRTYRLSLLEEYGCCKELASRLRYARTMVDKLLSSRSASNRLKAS
A number is an active result; i = inactive; ? = inconclusive; nt = no result shown; [ ] = dose if it differs, or a comment. Shown are actives, neighbours in structure and some others; about 12% of the full set was active somewhere. Unless noted, the call rests on the fitted dose curve; in most records, active means well fitted curve in the direction sought with a large enough effect; inconclusive means small, poorly fitted or top-dose-only effect, or another doubt; inactive means no such curve, though single readings can be large; an effect the other way counts as inactive or inconclusive.

SMILES | VP16 counter | ALDH1A1 inh | Sfp inh | RORg inh | PLK1 PBD block
O=C(NCc1ccc(F)cc1)c1cc(C2CCCCN2C(=O)CCc2ccccc2)on1 (stereo not given) | nt | nt | nt | nt | i
CC(=O)Nc1ccc(S(=O)(=O)Nc2ccc3c(c2)OCO3)cc1 | i | nt | i | ? | i
C=CCSc1nc2c(c(=O)[nH]1)C(c1ccccc1)C(C#N)=C(N)O2 (stereo not given) | i | nt | i | i | i
Cc1cc(C(=O)Nc2ccc3ccccc3c2)c(C)o1 | ? | nt | i | 8.9µM | i
O=C(O)c1ccc(NC(=S)NCc2ccccc2)cc1 | i | nt | i | i | i
COC(=O)N/N=C/c1cn(CCOc2ccccc2)c2ccccc12 | i | nt | i | ? | i
CC(C)(C)c1cc(NC(=O)C2(C)CCN2C(=O)C2(c3ccccc3)CC2)no1 (stereo not given) | nt | nt | nt | nt | i
CC1CCc2ccccc2N1C(=O)c1cccs1 (stereo not given) | i | i | i | i | 21µM
Oc1c(CN2CCN(c3ccccn3)CC2)cc(Cl)c2cccnc12 | ? | i | i | 0.447µM | i
COCCNC(=O)C1(C)CCN(C(=O)c2oc3ccccc3c2C)C1 (stereo not given) | nt | nt | nt | nt | i
COc1ccc(/C=C/C(=O)Nc2ccccc2)cc1OC | i | i | i | i | i
O=S(=O)(NCc1cccc(C(F)(F)F)c1)NCc1ccccc1F | i | i | i | i | i
COC(=O)c1cc(NC(=O)c2cc(C)oc2C)cc(C(=O)OC)c1 | i | 25µM | i | ? | ?
CCC1=NN(C(=O)Cc2ccc(OC)c(OC)c2)C(O)(C(F)(F)F)C1 (stereo not given) | ? | i | i | 15.8µM | i
CCCN(C(=O)c1cc(S(=O)(=O)N(C)c2ccc(OCC)cc2)ccc1C)C1CCS(=O)(=O)C1 (stereo not given) | nt | nt | nt | nt | i
COc1ccc(C(=S)Nc2ccc(N(C)C)cc2)cc1 | i | i | i | i | i
NC(=O)Cc1ncc(C(F)(F)F)cc1Cl | i | i | i | i | i
CCOC(=O)N1CCN(C(=O)CSc2nc3c(cnn3-c3ccccc3)c(=O)[nH]2)CC1 | i | 11.2µM | i | i | i
COCCNC(=O)C1(C)CCCN(CCS(=O)(=O)c2ccc(C)cc2)C1 (stereo not given) | nt | nt | nt | nt | i
CCOC(=O)N1CCC(N2C(=O)c3ccc(C(=O)NCc4ccco4)cc3C2=O)CC1 | i | 12µM | i | i | i
O=C(COC(=O)C1CC1)NCc1ccccc1 | nt | nt | nt | nt | i
CN(Cc1ccc(Cl)s1)C(=O)CCl | i | 0.35µM | i | 10µM | i
Nc1cc(N)nc(SCCOc2ccccc2)n1 | i | i | i | ? | i
COc1ccc(NC(=S)N2CCC(C(=O)N3CCCCCC3)CC2)cc1 | i | 14.1µM | i | i | i
CCn1c(SCc2nc(-c3ccccc3)no2)nnc1-c1ccco1 | i | ? | 79µM | ? | i
SMILES | VP16 counter | ALDH1A1 inh | Sfp inh | RORg inh | PLK1 PBD block
Cc1cccc(NC(=S)NCc2cccs2)c1 | ? | i | i | 6.3µM | i
CCOC(=O)c1c(C)n(C)c2cc([N+](=O)[O-])c(O)c([N+](=O)[O-])c12 | i | i | i | i | 21.2µM
Cc1ccc2oc(=O)c(/C=C(\O)C(C)(C)C)nc2c1 | i | i | 56µM | 5µM | i
CC(C)C1Nc2ccc(S(N)(=O)=O)cc2C2C=CCC21 (stereo not given) | nt | 20µM | 35.5µM | i[0.365 µM] | i
CC1=NN(C(=O)c2ccccc2-n2cccc2)C(O)(C(F)(F)F)C1 (stereo not given) | ? | i | i | 10µM | i
O=C(NCc1ccc(F)cc1)c1cc2c(s1)CCCC2 | i | ? | i | i | i
COc1cc(/C=C2/SC(=O)N(Cc3ccccc3Cl)C2=O)ccc1OCc1ccncc1 | i | 0.447µM | i | i | i
Fc1ccc(-n2c(-c3ccc4ccccc4n3)n[nH]c2=S)cc1 | i | i | i | i | i
CC(=O)N1CCN(c2c(F)c(F)c(C(F)(F)F)c(F)c2F)CC1 | i | i | i | i | i
O=C1OC2(c3ccccc31)c1ccccc1-c1ccccc12 | nt | nt | nt | nt | i
CCC1CCCCN1S(=O)(=O)c1ccc(NC(=O)C2CC(=O)N(C(C)(C)C)C2)cc1 (stereo not given) | nt | nt | nt | nt | i
COc1ccc(-c2ccc(CCC(=O)O)o2)cc1 | i | ? | 14.1µM | ? | i
CCOC(=O)Cn1c(C)nc2ccccc21 | i | i | i | i | i
Fc1ccccc1-c1cc2ccccc2cn1 | nt | nt | nt | nt | i
CSCCOC(=O)C1=C(C)Nc2ccc(C)cc2S1 | i | 14µM | 50µM | i | 19µM
COC(=O)c1sc(-c2ccc(Cl)cc2)cc1NC(=O)c1ccccc1C(=O)O | i | nt | i | ? | 30µM
CCCCOc1ccc(C(=O)NCC(=O)NC2CCC(C)CC2)cc1 (stereo not given) | nt | nt | nt | nt | i
COc1ccc(Cc2nnc(SC)n2-c2ccc(F)cc2)cc1OC | nt | nt | nt | nt | i
CCn1c(=O)c([N+](=O)[O-])c(NCCc2ccc(OC)c(OC)c2)c2ccccc21 | i | 14µM | i | i | i
O=C(O)c1ccc(N2C(=O)CC(N3CCC(c4nc5ccccc5[nH]4)CC3)C2=O)cc1 (stereo not given) | i | 31.6µM | i | i | i
CCc1c(C)sc(NC(=O)c2cc(C)no2)c1C#N | i | 13µM | ? | ? | 30µM
Cn1nc(C(=O)NCC(=O)Nc2ccc(F)c(F)c2)ccc1=O | nt | nt | nt | nt | i
Cc1ccc(NC(=O)c2ccc([N+](=O)[O-])o2)cc1C | i | i | i | 7.94µM | i
CN(/C(=N\S(=O)(=O)c1ccccc1)C(F)(F)F)c1ccccc1 | i | 28µM | i | i | i
OC(CNC1CCCCC1)CON=C1CCSc2c(Cl)cccc21 (stereo not given) | nt | nt | nt | nt | i
SMILES | VP16 counter | ALDH1A1 inh | Sfp inh | RORg inh | PLK1 PBD block
CCc1ccc(Cn2ncc3c(C(=O)O)cc(C)nc32)cc1 | nt | nt | nt | nt | 26.7µM
C[C@H]1CN([C@@H](C)CO)C(=O)CCCn2nncc2CO[C@H]1CN(C)S(=O)(=O)c1ccc(Oc2ccccc2)nc1 | nt | nt | nt | nt | i
Cc1ccc(-c2cc(C(=O)N/N=C/c3ccc([N+](=O)[O-])o3)c3ccccc3n2)o1 | ? | nt | ? | 13µM | ?
CCC(C(=O)NNC(=O)c1cnccn1)c1ccccc1 (stereo not given) | 16µM | i | ? | 11µM | i
O=C(CSc1nccn(-c2ccc3c(c2)OCCO3)c1=O)Nc1ccccc1 | nt | nt | nt | nt | 21.2µM
O=C(CCCn1c(SCc2cc(=O)n3cc(Cl)ccc3n2)nc2ccccc2c1=O)NCC1CCCO1 (stereo not given) | i | nt | i | i | i
COc1ccc(CCC(=O)Nc2c(-c3ccc(N(C)C)cc3)[nH][nH]c2=O)cc1 | nt | nt | nt | nt | 21µM
COc1ccc(NC(=O)C2CCCCN2S(=O)(=O)c2ccccc2)cc1S(=O)(=O)N1CCOCC1 (stereo not given) | nt | nt | nt | nt | i
CCOC(=O)C1CCCN(C(=O)c2cc(C)n(C(C)(C)C)n2)CC1 (stereo not given) | nt | nt | nt | nt | i
